Whole data set: some 110,000 compounds, median “z-score” near -0.1, cut for the highest 2% near 2. The sample holds the highest values, similar compounds and a random draw of the others, so the mix is not that of the screen. Activity calls are given as the source filed them.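 The calls were made as follows: active = z-score in the third read window above 3 or below -3; inactive = the rest.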
The molecules below were run against Metabotropic glutamate receptor 8 (Rattus norvegicus) (UniProt P70579) (assay: mGluR8 Gi/Go-coupled signaling modulation – cell-based, rat, thallium flux, HTS, primary screen (AID 488969)). Details: HEK293 rat mGluR8, GIRK (G protein-gated inwardly rectifying potassium channel) thallium flux, FluoZin2; at 10 µM; stronger effect = higher value; submaximal glutamate (EC20) added with thallium.
Chain of Metabotropic glutamate receptor 8 (Rattus norvegicus) (P70579 whole entry, looked up): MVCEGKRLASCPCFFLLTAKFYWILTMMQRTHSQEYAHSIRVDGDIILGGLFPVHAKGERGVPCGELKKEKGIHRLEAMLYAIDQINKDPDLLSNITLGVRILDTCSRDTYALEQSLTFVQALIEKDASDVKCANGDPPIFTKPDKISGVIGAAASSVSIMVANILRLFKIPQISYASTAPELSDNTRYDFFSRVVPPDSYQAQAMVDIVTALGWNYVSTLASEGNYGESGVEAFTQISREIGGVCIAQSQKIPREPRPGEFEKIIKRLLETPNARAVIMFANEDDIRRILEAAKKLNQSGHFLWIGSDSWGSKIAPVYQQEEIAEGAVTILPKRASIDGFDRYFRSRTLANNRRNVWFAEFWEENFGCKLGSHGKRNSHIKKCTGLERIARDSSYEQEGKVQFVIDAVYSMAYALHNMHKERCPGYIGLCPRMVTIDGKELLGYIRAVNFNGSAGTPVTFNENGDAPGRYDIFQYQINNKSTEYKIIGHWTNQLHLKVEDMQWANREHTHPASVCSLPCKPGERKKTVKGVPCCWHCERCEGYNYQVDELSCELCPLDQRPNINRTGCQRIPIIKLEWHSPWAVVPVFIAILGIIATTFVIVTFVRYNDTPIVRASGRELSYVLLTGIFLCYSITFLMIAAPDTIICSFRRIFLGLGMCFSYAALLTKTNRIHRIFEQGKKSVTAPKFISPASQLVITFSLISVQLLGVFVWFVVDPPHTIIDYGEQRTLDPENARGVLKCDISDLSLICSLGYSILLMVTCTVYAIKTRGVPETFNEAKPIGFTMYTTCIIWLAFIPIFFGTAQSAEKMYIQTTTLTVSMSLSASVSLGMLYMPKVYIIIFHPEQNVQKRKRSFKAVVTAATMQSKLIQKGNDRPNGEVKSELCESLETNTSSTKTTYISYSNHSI

SMILES | z-score
CC(=O)Nc1ccc(OC(=O)c2cc3cc(Br)cc(Br)c3oc2=O)cc1 | -0.128
COc1ccc(S(=O)(=O)N2CCN(C(=O)NCc3ccccc3)CC2)cc1 | -0.0685
CS(=O)(=O)N(CC(=O)O)c1ccc2c(c1)OCO2 | -2.86
COc1ccc(OC)c(-c2cc(C(=O)Nc3cc(C)on3)no2)c1 | 0.941
N#CC1(Cc2ccc(Cl)cc2)c2ccccc2C=CN1C(=O)c1ccccc1 (stereo unspecified) | -0.14
O=[N+]([O-])c1cc(F)c(N2CCCCC2)cc1N1CCOCC1 | -0.193
Clc1ccc(CN2C3=NCCCN3c3ccccc32)cc1 | 0.436
COc1cccc(NC(=O)Cn2cc3c(n2)CCCCC3)c1 | 2.89
OC1CCN(c2c3c(nc4cc(-c5ccc(Cl)cc5)nn24)CCC3)CC1 | -0.738
CC(=C/C(=O)O)/C=C/c1ccc([N+](=O)[O-])cc1 | -0.0461
CCOc1ccc(CC(=O)Nc2c(C(N)=O)oc3ccc(Br)cc23)cc1OCC | -0.0702
CCCn1c(C)cc(/C=C(\C#N)C(=O)OCC(=O)Nc2ccc(OC)c(Cl)c2)c1C | -0.243
Oc1ccccc1C1=Nc2ccccc2N=C(c2cccs2)C1 | 0.0299
COc1cc(OC)c(OC)cc1/C=N/NC(=O)c1ccc(=O)n(C)c1 | -0.238
Cc1ccc(-n2cc(-c3ccc([N+](=O)[O-])cc3)[nH]c2=S)c(C)c1 | 2.99
OCCN(Cc1ccccc1)CC1CCCCC1 | 0.614
CC(=O)c1ccc(OC(=O)C2CC(=O)N(c3cccc(C)c3)C2)cc1 (stereo unspecified) | -1.58
C=CCNC(=O)CC(=O)N/N=C/c1ccc(F)cc1 | -0.18
COc1ccc(/C=C2\SC(=O)N=C2N)cc1OC | 0.0136
O=C(CSc1ccc(-c2ccco2)nn1)c1ccccc1 | 7.29 (active)
COc1cccc(C(c2nnnn2CCc2ccccc2)N2CCN(c3ccccc3)CC2)c1OC (stereo unspecified) | -0.689
CCNC(=O)NC(=O)C(C)OC(=O)c1cccnc1SC (stereo unspecified) | -0.0754

SMILES | z-score
CCOc1ccc(Cc2c(Cl)nc(SC)nc2N(C)C)cc1 | -0.458
COC(=O)Nc1ccc([N+](=O)[O-])cc1OC | -0.117
COC(=O)c1sc2nc(SCc3ccccc3C#N)n(N)c(=O)c2c1C | 0.247
COc1ccc(-c2nc(CS(=O)(=O)CC(=O)NCCc3cc(OC)ccc3OC)c(C)o2)cc1 | -0.299
CCCCc1ccc(Nc2ncnc3nc[nH]c23)cc1 | 2.82
CCOC(=O)C1=C(CSc2nc(-c3ccccc3)ccc2C#N)OC(N)=C(C#N)C1c1ccc(OC)cc1 (stereo unspecified) | 0.0604
CCOC(=O)C/C(C)=N/NC(=O)COc1ccccc1C | 0.0596
O=C(Oc1ccc(Br)cc1C(=S)N1CCCC1)c1ccccc1Cl | -0.0754
COC(=O)C(CC(C)C)NC(=O)c1ccc([N+](=O)[O-])c(C)c1 (stereo unspecified) | 2.9
COc1ccc(-c2nnc(SCC(=O)N3CCCc4ccccc43)o2)cc1OC | 0.39
O=c1c2c(n3nnnc3n1Cc1ccccc1)-c1ccccc1CC21CCCC1 | 0.0259
CNC(=S)Nc1ccc(OC)c(OC)c1 | 0.0698
COc1ccc(CCNC(=O)c2nonc2N)cc1 | -0.242
Cc1cc(C(=O)Nc2sc3c(c2C#N)CCC3)no1 | -0.0664
O=C(NC(=S)N1CCN(c2ccc(F)cc2)CC1)C12CC3CC(CC(C3)C1)C2 | 2.89
Cc1ccc(/C=N/n2c(-c3ccncc3)n[nH]c2=S)cc1 | 0.0356
O=S(=O)(c1ccccc1)n1c(C(O)c2ccccn2)cc2ccccc21 (stereo unspecified) | 0.524
CCNc1ccc(S(=O)(=O)N(C)C)cc1NCC(=O)Nc1ccc(F)c(Cl)c1 | 0.204
COc1nc(N/N=C/c2ccc(-c3ccccc3[N+](=O)[O-])o2)nc(N2CCOCC2)n1 | -0.309
O=C(N/N=C\c1cc(Br)cs1)C1COc2ccccc2O1 (stereo unspecified) | 2.32
COc1ccc2c(C(=O)CN3CC(C)OC(C)C3)c[nH]c2c1 (stereo unspecified) | -0.0527
FC(F)(F)c1cccc(NC(=S)NCc2ccccn2)c1 | 0.164

SMILES | z-score
Clc1ccc(C2=C3CCCCn4c(-c5ccccc5)c[n+](c43)C2)cc1 | 0.498
COc1ccc(S(=O)(=O)NCCCCCC(=O)NCCCN2CCOCC2)cc1 | 2.89
CCOc1ccc(NC(=O)C23CC4CC(C2)CC(c2ccccc2)(C4)C3)cc1 | -0.381
Cc1cc(C(=O)CSc2nnc(-c3ccccc3)n2C)c(C)n1C | -0.546
CCc1cc2c(SCC(=O)c3ccccc3)ncnc2s1 | 0.275
CC1(c2ccccc2)CC(C)(C)N2C(=O)C3(C(C#N)=C(N)Oc4cc(O)ccc43)c3cccc1c32 (stereo unspecified) | -0.217
CN(c1ccc(OCC(=O)OCC(=O)Nc2ccc(F)cc2)cc1)S(=O)(=O)c1ccc(Cl)cc1 | -0.231
Nc1nc(SCC(=O)NCCCO)nc2sc3c(c12)CCC3 | 1.08
O=C(Oc1c(Cl)cc(Cl)c2cccnc12)N1CCOCC1 | -0.0144
Cc1cc(NS(=O)(=O)c2ccc(NC(=O)c3cc(-c4ccccc4Cl)nc4ccccc34)cc2)no1 | -1.51
CCCCCC[n+]1c(-c2ccc(Cl)cc2Cl)csc1Nc1ccccc1 | -0.156
C=CCOc1cccc(/C=N/NC(=O)CN(c2cc(Cl)ccc2OC)S(=O)(=O)c2ccc(C)c([N+](=O)[O-])c2)c1 | -0.0532
C=CCNC(=S)Nc1sc2c(c1C(=O)OCC)CC(C)(CC)OC2 (stereo unspecified) | 2.22
CCCn1cc(SCC(=O)NCC2CCCO2)c2ccccc21 (stereo unspecified) | 0.0527
Cc1cc(C(=O)NNC(=S)NCC(C)C)cs1 | 0.377
CCN1CCN(C(CNC(=O)c2ccc3c(c2)OCO3)c2cccnc2)CC1 (stereo unspecified) | -0.319
O=C(CCCCCn1c(=S)[nH]c2ccccc2c1=O)N1CCOCC1 | -0.155
CCCCP(=O)(CCCC)CCP(=O)(c1ccccc1)c1ccccc1 | -0.667
CCN1C(=O)/C(=C/c2ccc(C)s2)NC1=S | 15.1 (active)
CN(C)c1ccc(C(=O)Nc2nc3c(s2)CCCC3)cc1 | 0.874
CC(C)c1nc(N2CCOCC2)c(C#N)c2c1CCCC2 | 6.82 (active)
CCCc1cc(-c2n[nH]c(=S)n2CC(C)C)cs1 | 4.16 (active)

— PubChem BioAssay AID488969 (Vanderbilt High Throughput Screening Facility, 2010)
